Cell viability data for nine molecules are collected here from the supplement of paper PMC10981050.

Each structure is given as a SMILES string. Several values for one entry are separate records, joined by “and”; a condition that tells them apart may be missing. Identical values can stand only once.

What all share (assay): cell viability relative to vehicle control; higher = less cytotoxic
Common to all, as to settings: 10 µM

Experiment [1] deals with K562. The essentials: (§1)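 Four leukaemia lines, as CRISPR-edited mutant clones and isogenic wild-type clones, were tested against Selleck bioactive, kinase and epigenetic probe libraries after removal of identity-inconsistent compounds. Cells were exposed to a single 10 µM dose for 48 h, and CellTiter-Glo luminescence was then read. Viability was calculated relative to the on-plate vehicle control.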

For experiment [2], the system named is MARIMO. The essentials: as §1
The test system of experiment [3] is MOLM14. The essentials:
as §1

The subject of experiment [4] is OCI-AML2. The essentials: as §1

As a reminder, the cell viability is a read-out of living cells in per cent, often relative to untreated cells.

For the molecule `C[C@@]12CC[C@@H]3[C@@](CC[C@H]4[C@@]3(C)CCC[C@@]4(C)C(=O)O)(CC1=O)C2` [Iso-Steviol], the cell viability was 100% and 92.9% in experiment [1] (SRSF2 genotype: SRSF2 P95H/wt); 96.7% in experiment [1] (SRSF2 genotype: SRSF2 wt/wt); 99.4% in experiment [2] (SRSF2 genotype: SRSF2 P95H/wt); 107% in experiment [2] (SRSF2 genotype: SRSF2 wt/wt); 95% in experiment [3] (SRSF2 genotype: SRSF2 P95H/wt); 94.7% in experiment [3] (SRSF2 genotype: SRSF2 wt/wt). Further, the cell viability in experiment [4] (SRSF2 genotype: P95H/wt) was determined as 88.3%; in experiment [4] (SRSF2 genotype: wt/wt) it was 101%.

As for `Cc1cccc(N(C)C(=S)Oc2ccc3ccccc3c2)c1` [Tolnaftate], the cell viability in experiment [1] (SRSF2 genotype: SRSF2 P95H/wt) was 99.7% and 106%; in experiment [1] (SRSF2 genotype: SRSF2 wt/wt), 91.9%; in experiment [2] (SRSF2 genotype: SRSF2 P95H/wt), 89.3%; in experiment [2] (SRSF2 genotype: SRSF2 wt/wt) it was 109%; in experiment [3] (SRSF2 genotype: SRSF2 P95H/wt), 96.9%; in experiment [3] (SRSF2 genotype: SRSF2 wt/wt), 101%. Further, the cell viability was determined as 106% in experiment [4] (SRSF2 genotype: P95H/wt) and 109% in experiment [4] (SRSF2 genotype: wt/wt).

With `OC[C@H]1O[C@H](OC[C@H]2O[C@H](O[C@]3(CO)O[C@H](CO)[C@@H](O)[C@@H]3O)[C@H](O)[C@@H](O)[C@@H]2O)[C@H](O)[C@@H](O)[C@H]1O` [D-(+)-Raffinose pentahydrate], the cell viability in experiment [1] (SRSF2 genotype: SRSF2 P95H/wt) is 114% and 103%; in experiment [1] (SRSF2 genotype: SRSF2 wt/wt), 118%; in experiment [2] (SRSF2 genotype: SRSF2 P95H/wt), 104%; in experiment [2] (SRSF2 genotype: SRSF2 wt/wt), 103%; in experiment [3] (SRSF2 genotype: SRSF2 P95H/wt) it was 112%; in experiment [3] (SRSF2 genotype: SRSF2 wt/wt) it was 113%. Also, the results for the cell viability in experiment [4] (SRSF2 genotype: P95H/wt) and in experiment [4] (SRSF2 genotype: wt/wt) were 104% and 103%, respectively.

With `CC(=O)S[C@@H]1CC2=CC(=O)CC[C@]2(C)[C@H]2CC[C@@]3(C)[C@@H](CC[C@@]34CCC(=O)O4)[C@H]12` [spironolactone], the cell viability in experiment [1] (SRSF2 genotype: SRSF2 P95H/wt) was 87.8% and 90.2%; in experiment [1] (SRSF2 genotype: SRSF2 wt/wt) it was 89.7%; in experiment [2] (SRSF2 genotype: SRSF2 P95H/wt) it was 78.3%; in experiment [2] (SRSF2 genotype: SRSF2 wt/wt), 84.5%; in experiment [3] (SRSF2 genotype: SRSF2 P95H/wt) it was 90.1%; in experiment [3] (SRSF2 genotype: SRSF2 wt/wt), 91.5%. In addition, the values for the cell viability in experiment [4] (SRSF2 genotype: P95H/wt) and in experiment [4] (SRSF2 genotype: wt/wt) were 90.6% and 97.9%, respectively.

Regarding `COc1ccc(-c2oc3c(CC=C(C)C)c(O[C@@H]4O[C@H](CO)[C@@H](O)[C@H](O)[C@H]4O)cc(O)c3c(=O)c2O[C@@H]2O[C@@H](C)[C@H](O)[C@@H](O)[C@H]2O[C@@H]2OC[C@@H](O)[C@H](O)[C@H]2O)cc1` [Epmedin B], the cell viability in experiment [1] (SRSF2 genotype: SRSF2 P95H/wt) was 103% and 99.7%; in experiment [1] (SRSF2 genotype: SRSF2 wt/wt), 102%; in experiment [2] (SRSF2 genotype: SRSF2 P95H/wt), 105%; in experiment [2] (SRSF2 genotype: SRSF2 wt/wt), 93%; in experiment [3] (SRSF2 genotype: SRSF2 P95H/wt) it was 110%; in experiment [3] (SRSF2 genotype: SRSF2 wt/wt) it was 102%. Besides, the cell viability in experiment [4] (SRSF2 genotype: P95H/wt) was found to be 103%; in experiment [4] (SRSF2 genotype: wt/wt), 99.5%.

Take `Cc1cc([N+](=O)[O-])ccc1NS(=O)(=O)c1cc(Cl)ccc1Cl`: the cell viability is 79.9% and 88% in experiment [1] (SRSF2 genotype: SRSF2 P95H/wt); 86.3% in experiment [1] (SRSF2 genotype: SRSF2 wt/wt); 96.4% in experiment [2] (SRSF2 genotype: SRSF2 P95H/wt); 92.9% in experiment [2] (SRSF2 genotype: SRSF2 wt/wt); 92.3% in experiment [3] (SRSF2 genotype: SRSF2 P95H/wt); 90.9% in experiment [3] (SRSF2 genotype: SRSF2 wt/wt). Further, the cell viability in experiment [4] (SRSF2 genotype: P95H/wt) was 93.1%; in experiment [4] (SRSF2 genotype: wt/wt), 97.1%.

Regarding `CCOc1cc2ncc(C#N)c(Nc3ccc(F)c(Cl)c3)c2cc1NC(=O)/C=C/CN(C)C` [Pelitinib (EKB-569)], the cell viability was 9.19% and 1.6% in experiment [1] (SRSF2 genotype: SRSF2 P95H/wt); 0.91% in experiment [1] (SRSF2 genotype: SRSF2 wt/wt); 5.88% in experiment [2] (SRSF2 genotype: SRSF2 P95H/wt); 1.37% in experiment [2] (SRSF2 genotype: SRSF2 wt/wt); 0.45% in experiment [3] (SRSF2 genotype: SRSF2 P95H/wt); 0.62% in experiment [3] (SRSF2 genotype: SRSF2 wt/wt). The cell viability in experiment [4] (SRSF2 genotype: P95H/wt) stood at 0.33%; in experiment [4] (SRSF2 genotype: wt/wt), 0.46%.

Turning to `CNC(=O)c1ccc(N2C(=S)N(c3ccc(C#N)c(C(F)(F)F)c3)C(=O)C2(C)C)cc1F` [MDV3100 (Enzalutamide)], the cell viability is 84.9% and 91.7% in experiment [1] (SRSF2 genotype: SRSF2 P95H/wt); 89.2% in experiment [1] (SRSF2 genotype: SRSF2 wt/wt); 90.4% in experiment [2] (SRSF2 genotype: SRSF2 P95H/wt); 89.1% in experiment [2] (SRSF2 genotype: SRSF2 wt/wt); 89.2% in experiment [3] (SRSF2 genotype: SRSF2 P95H/wt); 90.3% in experiment [3] (SRSF2 genotype: SRSF2 wt/wt). Moreover, the cell viability was found to be 83.3% in experiment [4] (SRSF2 genotype: P95H/wt) and 80.3% in experiment [4] (SRSF2 genotype: wt/wt).

Regarding `CN[C@@H](C)C(=O)N[C@H]1CN(C(=O)CC(C)C)CC[C@H]2CC[C@@H](C(=O)NC(c3ccccc3)c3ccccc3)N2C1=O`, the cell viability is 69.6% and 74.7% in experiment [1] (SRSF2 genotype: SRSF2 P95H/wt); 72.8% in experiment [1] (SRSF2 genotype: SRSF2 wt/wt); 64.5% in experiment [2] (SRSF2 genotype: SRSF2 P95H/wt); 46.6% in experiment [2] (SRSF2 genotype: SRSF2 wt/wt); 0.57% in experiment [3] (SRSF2 genotype: SRSF2 P95H/wt); 0.76% in experiment [3] (SRSF2 genotype: SRSF2 wt/wt). For the same molecule, the cell viability amounted to 60.2% in experiment [4] (SRSF2 genotype: P95H/wt) and 39.2% in experiment [4] (SRSF2 genotype: wt/wt).
